An excerpt weighted towards active compounds, which were near 32% of everything screened.
CYP2C19 act: activators of human cytochrome P450 2C19. P33261. recombinant CYP2C19, luciferin-H EGE luminescence; hits give high values; 0 = fully inhibited enzyme, 1 = untreated enzyme. activation factor at 5 µM. 96,000 tested, under 10 active. AID 1025;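 active = activation factor of at least 2 at 5 µM in the primary screen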;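 also: 0 = wells with 2.5 mM tranylcypromine and 1 = vehicle-only wells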
CYP2C9 act: increases human cytochrome P450 2C9 activity; recombinant CYP2C9, luciferin-H conversion, luminescence; hits give high values; factor 1 = untreated enzyme, 0 = blocked; AID 1024; activation factor at 5 µM; actives 1.4% (n = 96,000);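 active = activation factor of 2 or more for CYP2C9 at a 5 µM dose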;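 also: 0 = sulfaphenazole-blocked wells and 1 = vehicle-only wells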
Target sequence (P11712 whole entry, looked up): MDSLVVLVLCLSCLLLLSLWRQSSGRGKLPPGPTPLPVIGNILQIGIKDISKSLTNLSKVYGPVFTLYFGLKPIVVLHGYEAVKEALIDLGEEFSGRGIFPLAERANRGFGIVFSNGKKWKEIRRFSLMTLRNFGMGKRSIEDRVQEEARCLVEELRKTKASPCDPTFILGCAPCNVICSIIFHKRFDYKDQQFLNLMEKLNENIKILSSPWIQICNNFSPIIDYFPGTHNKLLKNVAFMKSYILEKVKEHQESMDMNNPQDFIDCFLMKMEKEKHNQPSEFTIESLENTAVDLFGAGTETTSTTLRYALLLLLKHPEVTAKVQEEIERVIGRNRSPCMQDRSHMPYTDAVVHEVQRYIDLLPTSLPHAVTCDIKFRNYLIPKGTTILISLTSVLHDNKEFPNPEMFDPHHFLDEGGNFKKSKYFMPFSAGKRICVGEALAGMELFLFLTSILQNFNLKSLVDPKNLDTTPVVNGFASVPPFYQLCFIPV
PostGolgi yeast: growth inhibition of a yeast mutant, post-Golgi transport screen. AID 739. post-Golgi transport phenotypic cell assay. actives 0.9% (n = 98,000). inhibition, % at 10 µM;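 also: yeast cells grown in 1536-well plates; yeast grown about 18 h at 30C before absorbance read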
CYP2C19 inhib: inhibitors of human CYP2C19; CYP2C19 Supersomes, luciferin-H EGE luminescence, 30 min; AID 778; P33261; inhibition, % at 5 µM; actives 21% (n = 96,000);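 active = CYP2C19 inhibition above a set limit at 5 µM in the primary screen, cut at about 50% in these data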;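 also: plate controls were negative control wells for no effect and 2.5 mM tranylcypromine positive control for full effect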
CYP2C9 inh: inhibitors of human CYP2C9; P11712; CYP2C9 Supersomes, luciferin-H conversion, luminescence; inhibition, % at 5 µM; actives 20% (n = 96,000); AID 777;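 active = blocking of liver enzyme CYP2C9 beyond about 50% at 5 µM, limit read from the data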
PostGolgi ctrl: yeast control strain growth, post-Golgi counter-screen; efflux-deficient yeast background strain, growth absorbance A615, 16 h; inhibition, % at 10 µM; actives 5% (n = 98,000); AID 738
* hit, by the source's call; · = no result given. Rule as the data show it, unless noted: active = inhibition above about 30%; inactive = the rest.

SMILES	CYP2C19 act	CYP2C9 act	PostGolgi yeast	CYP2C19 inhib	CYP2C9 inh	PostGolgi ctrl
Cc1ccc(Nc2nnc(SCC(=O)NCc3ccco3)s2)cc1	0.6	0.4	-6	44	58*	-2
Cc1sc2ncnc(Nc3ccccc3)c2c1C	0.5	1	3	50*	-1	33*
CCOC(=O)C(Sc1nnc2c3ccccc3n(CC)c2n1)C(=O)OCC	0.7	0.6	-2	32	36	10
CCOC(=O)N1CCN(S(=O)(=O)/C=C/c2ccccc2)CC1	0.1	1.1	-6	85*	-14	11
COCCNS(=O)(=O)c1ccc(F)c(OC)c1	0.9	1.1	19	10	-10	5
Cn1c(SCC(=O)NCc2ccc3c(c2)OCO3)nnc1-c1cc2ccccc2cc1O	·	·	-6	·	·	4
CCCN(CC1CC1)C(=O)CSc1ncnc2sc(C)c(C)c12	0.1	0.5	-6	92*	53*	37*
COc1ccc(Cn2nnnc2C(c2cc3ccc(OC)cc3[nH]c2=O)N2CCCCCC2)cc1 (centres undefined)	0.9	1	26	11	1	4
COc1ccc(/C=N/NC(=O)c2nc(-c3ccccc3)cc(-c3ccccc3)n2)cc1OC	1	1.1	3	1	-6	32*
CCN(CC)CCN=C1CCCc2ccccc2N1	1	0.9	-12	5	9	11
OCC#CCSc1nnc(-c2ccccc2Br)o1	0.7	1.2	7	31	-16	5
CCOc1ccc(-n2cc(C(=O)Nc3ccc(Cl)cn3)c3cc(OC)c(OC)cc3c2=O)cc1	1.2	1.1	3	-20	-7	3
O=C(Nc1ccc(S(=O)(=O)Nc2ncccn2)cc1)c1ccc(Br)s1	1	0.8	1	0	18	1
CC(C)c1nnc(NC(=O)CCC(=O)NCc2ccc3c(c2)OCO3)s1	1	0.9	8	1	12	5
CCOc1ccc2nc(NC(=O)CSc3nc4ccccc4c(=O)n3Cc3ccco3)sc2c1	0.7	0.7	1	26	32	-1
CC1(C)SC(=S)N(/N=C/c2ccc(O)cc2)C1N(O)C(=O)Nc1ccc([N+](=O)[O-])cc1 (centres undefined)	0.7	0.3	3	27	66*	11
Cc1cccc(Nc2nnc(SCc3cn4ccsc4n3)s2)c1	0.3	0.4	-2	74*	57*	21
CCCn1c(N2CCN(CC(=O)c3c[nH]c4ccccc34)CC2)nc2c1c(=O)[nH]c(=O)n2C	0.5	0.3	4	46	70*	-4
CCN(CCCNC(=O)CCCCn1c(=O)[nH]c2ccccc2c1=O)c1ccccc1	0.4	0.3	-1	62*	68*	4
CCCS(=O)(=O)N1CCCC(C(=O)NCC2CCCO2)C1 (centres undefined)	1	1	-7	1	2	-13
CC(Nc1n[nH]c(=S)[nH]c1=O)C(=O)OCc1ccccc1 (centres undefined)	0.9	0.1	-10	11	90*	-10
Cc1cc2c(c(SCC(=O)N(C)c3ccccc3)n1)C(=O)OC2	0.4	0.9	-5	63*	14	-6
Cc1[nH]c2ccccc2c1SCC(=O)N1CCCc2ccccc21	0.2	0.9	6	76*	9	26
O=C(CSc1nnc(-c2ccc(F)cc2)o1)Nc1ccc(S(=O)(=O)N2CCCCCC2)cc1	1	1.1	1	2	-6	2
O=C(OCc1ccccc1)C1=[N+]([O-])OC(C(=O)OCc2ccccc2)C1c1c[nH]c2ccccc12 (centres undefined)	0.2	0	-2	84*	96*	3
CN(c1ccccc1C(=O)Nc1ccccc1C(=O)NCc1ccco1)S(C)(=O)=O	0.7	0.5	1	29	47	0
